In PubChem BioAssay (NCI):
About 83,000 compounds went through this panel and 20% of them were active in at least one assay; those are over-represented in the sample as a whole.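 96-well plates, one dose, 48 hours. Percent growth reported; active if below 10.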 Values without a mark were called inactive. The source made the active and inactive calls.

Tested on: IGROV1 ovarian
Experiment: NCI-60 one-dose screen, 48 h (100 = growth as untreated, 0 = no growth, -100 = all killed)
Details: 10 µM unless noted

Structure (SMILES)	growth
Cc1cc(S(=O)(=O)/N=C(\N)n2nc(C)c(C)c2C)c(SCc2ccccc2)cc1Cl	-20.8% (active)
CS(=O)(=O)Nc1cncc(-c2ccc3ncnc(Nc4cncc(Cl)c4)c3c2)c1	69.8%
CC(C)(Sc1cc(C(C)(C)C)c(OC(=O)CCCC(=O)O)c(C(C)(C)C)c1)Sc1cc(C(C)(C)C)c(OC(=O)CCCC(=O)O)c(C(C)(C)C)c1	36.6%
COc1cc2c(c(OC)c1OC)CCC(c1cccc(NC(=O)c3ccc(Br)cc3)c1)O2 (configuration not stated)	71%
COc1ccc(CNc2c3ccccc3nc3ccccc23)cc1	27.2%
N#CSc1c[nH]c2cccc(/C=C/C(=O)/C=C(/C=C/c3cccc4[nH]cc(SC#N)c34)OB(F)F)c12	3.87% (active)
CC1=NC2=Nn3c(c4cnn(-c5ccccc5)c4n/c3=N\N)NN2C(c2ccccc2)=C1	61.8%
COc1ccc(\C=N/N=C(N)/C(N)=N\N=C/c2ccc(OC)cc2)cc1	122%
NC(=O)c1cccc(-n2ccc3cc(NC(=O)c4ccc(N5CCOCC5)c(C(F)(F)F)c4)ccc32)n1	74.8%
COc1ccc(-c2nc3cc(C(=O)NCc4ccccc4)ccc3n2C2CCCCC2)cc1	105%
CN(C)CC(C)(C)C(=O)/C=C/c1ccccc1	-16.7% [25 µM] (active)
C=CCn1c(SCC(=O)Nc2ccc(C(=O)/C=C/c3ccc(Cl)cc3)cc2)nnc1-c1ccc(Br)cc1	87.2%
Cc1cn(-c2cc(NC(=O)c3cccc(C#Cc4cccc5[nH]nc(N)c45)c3)cc(C(F)(F)F)c2)cn1	15.4%
Oc1c(I)cc(I)cc1CNCCN(Cc1ccccn1)Cc1ccccn1	-66.3% (active)
C=CC[Se]C(=O)Cc1c(C)n(C(=O)c2ccc(Cl)cc2)c2ccc(OC)cc12	2.4% (active)
CCC(=C(c1ccc(OCCN2CCCCC2)cc1)c1ccc(OCCN2CCCCC2)cc1)c1ccc(Cl)cc1	-87.9% (active)
Cc1ccc(/C=C2\COc3ccc(O)cc3C2=O)cc1	95.1%
COc1cc2nc3cc([N+](=O)[O-])ccc3c(NCCNCC(C)O)c2cc1OC (configuration not stated)	-16.5% (active)
O=C(NNC(=O)c1ccc(NC(=O)c2ccccn2)cc1)Nc1ccc([N+](=O)[O-])cc1	88.5%

Structure (SMILES)	growth
O=C(Nc1ccc(Oc2cccc(F)c2)c(Cl)c1)c1cccnc1	41.8%
CCCc1c(OC(=O)c2ccccc2)nc2[nH]c(=O)sc2c1C	101%
CCCCCN1C(=O)/C(=c2\sc3n(c2=O)C2C(NN=3)N(CC)C(=O)N2CC)c2ccccc21 (configuration not stated)	2.27% (active)
CCOC(=O)c1cc(C)n(-c2ccc(C(=O)O)cc2)c1C	107%
O=C1NC(=O)C(Cc2ccc(OCc3ccc(-c4ccc(Cl)cc4Cl)cc3)cc2)S1 (configuration not stated)	52.2%
CC/C=C\C[C@H](O)C/C=C1/C(=O)C=C[C@@H]1C/C=C\CCCC(=O)N(C)C	11.5%
NC(=O)CSc1oc(-c2ccccc2)nc1S(=O)(=O)c1ccc(Br)cc1	93%
COc1cc(-c2nccc3[nH]c(-c4ccc5cc[nH]c5c4)nc23)cc(OC)c1OC	29.5%
Cc1nc2sc(C(=O)Nc3cccc(Br)c3)c(N)c2cc1C(O)c1ccccc1 (configuration not stated)	32.1%
CC(C)c1ccc(Cc2cnc(NC(=O)c3cc(Br)cs3)s2)cc1	38%
Cc1ccc(-c2nc([P+](c3ccccc3)(c3ccccc3)c3ccccc3)c(S(=O)(=O)c3ccc(C)cc3)o2)cc1	26.4%
COC(CC(F)F)c1cn(S(=O)(=O)c2ccc(C)cc2)c2ccccc12 (configuration not stated)	35.8%
Cc1ccc(C[P+](c2ccccc2)(c2ccccc2)c2ccccc2)cc1	18.7%
Cn1cc(-c2nonc2-c2cn(C)c3ccccc23)c2ccccc21	45.9%
CC1=C2[C@@H](CC1)[C@]1(C)O[C@@](C(C)C)(C[C@H]1OC(=O)[C@H](C)O)[C@H]2OC(=O)/C=C/c1ccccc1	97.4%
Cc1c(-c2ccc(O)cc2)n(Cc2ccc(OCCN3CCCCCC3)cc2)c2ccc(O)cc12	85.7%
CCOC(=O)C(=O)C(C(=O)OCC)c1ccccc1 (configuration not stated)	122%
CS(=O)(=O)c1ccc(-c2cnn3ccc(-c4cccc(S(=O)(=O)C5CC5)c4)nc23)cc1	13.1%
